# Screens (PubChem)
# DT40 TDP1 CPT – DT40-hTDP1 cell growth loss with CPT; chicken DT40 Tdp1-/-;hTDP1 cells + 20 nM CPT, ATP luminescence, 48 h; AID 686979; Potency, µM (titrated, usually from 46.2 µM), for inactives: at the highest dose activity change, negative = growth inhibition, most hits filed as inhibitors; 420,000 tested, 12% active; further: nearly all actives have a fitted effect of over 55% in size
#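 Chicken DT40 Tdp1-/- cells stably complemented with human TDP1 were seeded at 400 cells/well in medium containing 20 nM camptothecin, exposed to pin-transferred compounds, and grown at 37 °C for at least 48 hr. Viability was read as ATP luminescence.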
# Gal4-VP16 FLuc – counter-screen for ROR gamma inhibitors: Gal4-VP16 reporter | Potency, µM (top dose mostly 53.6 µM), inactives show top-dose activity, negative = inhibition, hits mostly inhibitors | AID 2546 | 310,000 tested, 3.5% active | Drosophila S2 Gal4-VP16 UAS-luciferase, luminescence, 20 h;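 further: Gal4-VP16 expression switched on by copper sulfate through the metallothionein promoter; nearly all actives have a fitted effect of over 50% in size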
# TDP1 cell noCPT – qHTS for Inhibitors of human tyrosyl-DNA phosphodiesterase 1 (TDP1): qHTS in cells in absence of CPT; 420,000 tested, 15% active; DT40 Tdp1-/- hTDP1 cells, no CPT, ATP luminescence, 48 h; AID 686978, 2013; Potency, µM (titrated, usually from 46.2 µM), for the others: at the top dose activity change, negative = growth inhibition, actives largely listed as inhibitors; further: nearly all actives have a fitted effect of over 55% in size
#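 Cells were dispensed at 400 per well, compounds added by pin tool, plates incubated ≥48 hr at 37 °C, then CellTiter-Glo added for 30 min at room temperature before luminescence reading. Line: DT40 Tdp1-/- complemented with hTDP1; camptothecin omitted.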
# TDP1 inh – blocks human tyrosyl-DNA phosphodiesterase 1. Q9NUW8. recombinant TDP1, AlphaScreen DNA substrate cleavage. Potency, µM (titrated, usually from 130 µM), without a hit: at the top dose activity change, negative = inhibition, hits mostly inhibitors. 350,000 tested, 0.28% active. AID 485290; further: nearly all actives have a fitted effect of over 40% in size
# Target sequence (Q9NUW8 whole entry, looked up): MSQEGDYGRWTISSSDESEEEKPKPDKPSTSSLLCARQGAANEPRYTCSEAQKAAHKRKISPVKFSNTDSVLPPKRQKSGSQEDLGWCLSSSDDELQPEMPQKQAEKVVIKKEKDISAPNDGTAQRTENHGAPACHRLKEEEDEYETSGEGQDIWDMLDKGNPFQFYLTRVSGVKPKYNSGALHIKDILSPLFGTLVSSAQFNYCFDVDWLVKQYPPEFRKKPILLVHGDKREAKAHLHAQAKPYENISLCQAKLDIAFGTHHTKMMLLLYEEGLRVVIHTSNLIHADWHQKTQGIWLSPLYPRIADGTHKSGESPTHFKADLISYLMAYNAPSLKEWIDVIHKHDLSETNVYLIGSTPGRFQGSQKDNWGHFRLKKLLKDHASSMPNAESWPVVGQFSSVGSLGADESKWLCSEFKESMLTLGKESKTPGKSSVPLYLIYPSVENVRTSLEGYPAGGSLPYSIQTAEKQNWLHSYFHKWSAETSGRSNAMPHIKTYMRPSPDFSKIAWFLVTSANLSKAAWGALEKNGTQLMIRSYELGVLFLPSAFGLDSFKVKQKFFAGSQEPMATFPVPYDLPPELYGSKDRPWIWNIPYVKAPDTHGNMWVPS
#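 Tdp1 1 nM final; 15 min RT w/ cpd; substrate 15 nM, 5 min; beads 10 ug/ml, 10 min; AlphaScreen read. Neg ctrl: no enzyme.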
# RORgamma inh – ROR gamma (mouse) transcription inhibition; P51450; AID 2551; 310,000 tested, 5.4% active; Drosophila S2 Gal4-RORgamma UAS-luciferase reporter, 20 h; Potency, µM (top dose mostly 53.6 µM), for inactives: top-dose activity change, negative = inhibition, actives largely listed as inhibitors; further: nearly all actives have a fitted effect of over 60% in size
#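 Using a luciferase readout, inhibitors were identified by reduced reporter activity in Drosophila cells coexpressing a copper-inducible Gal4–ROR gamma fusion and UAS-driven Photinus luciferase, incubated 20 hr after 700 uM copper sulfate.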
# Active calls of the source: *; ? = inconclusive; · = no result shown; ! = repeats disagree; [ ] = another dose, or the depositor's remark. Shown are actives, neighbours in structure and some others; about 19% of the full set was active somewhere. The call rests on the fitted dose curve; in most records, active means well fitted curve in the direction sought with a large enough effect; inconclusive means small, poorly fitted or top-dose-only effect, or another doubt; inactive means no such curve, though single readings can be large; an effect the other way counts as inactive or inconclusive. On the % scale 0 is the no-effect control and ±100 the full control effect; potency means the concentration at half of the fitted maximal effect.
SMILES,DT40 TDP1 CPT,Gal4-VP16 FLuc,TDP1 cell noCPT,TDP1 inh,RORgamma inh
O=C(Oc1ccc2ccccc2c1Br)N1CCCCCC1,?,-25.2%,20.6µM*,-8.2%,-24.4%
O=C(NCCN1CCC(n2c(=O)[nH]c3ccccc32)CC1)c1cc(F)cc(F)c1,-10.0%,·,-29.7%,·,·
O=C(c1ccccc1)c1ccc(OCCCCN2CCCCC2)cc1,-18.5%,0.2%,-0.7%,0.0%,-5.2%
Cc1cccc(C(=O)Nc2cccc(OCc3cc(=O)n4cc(C)sc4n3)c2)c1,?,·,?,6.4%,·
Cc1cc(C)c2c(n1)nn1c(C)c(CCC(=O)NCc3ccco3)c(C)nc21,-29.2%,-4.6%,-8.7%,5.3%,22.2%
COc1cc(OC)cc(-c2c(C#Cc3ccsc3)c3cc(Br)ccc3n2C)c1,-23.9%,·,?,-4.4%,·
O=c1[nH]cnc2scc(-c3ccc(-c4ccccc4)cc3)c12,-22.6%,?,?,-2.2%,-35.8%
O=C1C(Cl)=C(N2CCC(C(=O)O)CC2)C(=O)c2ccccc21,14.6µM*,0.3%,16.4µM*,-5.5%,?
O=C1NC[C@H](c2ccccc2)OC(=O)[C@H](Cc2ccc(F)cc2)CC/C=C/C[C@H]1CC(=O)N(CCO)Cc1ccccc1,25.9µM*,·,?,-0.7%,·
CCOC(=O)C1=C(CSc2nc(-c3ccncc3)ccc2C#N)OC(N)=C(C#N)C1c1ccc(OC)cc1 (configuration not stated),?,?,16.4µM*,7.0%,30.5%
CN1CCN(c2ccc(NC(=S)NC(=O)/C=C/c3ccco3)cc2)CC1,?,11.2µM*,20.6µM*,11.8%,11.2µM*
CCC(=O)N1CCc2cc(S(=O)(=O)NC(Cc3ccccc3)C(=O)O)ccc21 (configuration not stated),-7.7%,9.4%,18.9%,0.8%,-17.0%
COc1ccccc1NC(=O)C1CCN(S(=O)(=O)c2ccc3c(c2)CC(C)N3C(C)=O)CC1 (configuration not stated),?,2.5%,?,1.7%,0.4%
Cc1cn([C@H]2C[C@H](O)[C@@H](CCC(=O)NCCc3c[nH]c4ccccc34)O2)c(=O)[nH]c1=O,-22.3%,·,-10.3%,0.2%[56.1 µM],·
O=C(N/N=C/c1cccc(O)c1)c1cc(C2CC2)nc2ccccc12,?,-8.0%,?,·,-6.2%
COC(=O)c1ccc2nc(-c3ccc(F)cc3)c(Cc3ccccc3)n2c1,16.4µM*,·,23.1µM*,·,·
O=[N+]([O-])c1cccc(/C=N/Nc2nc(N3CCOCC3)nc(N3CCOCC3)n2)c1,-5.1%,-16.2%,?,8.0%,36.7%
O=C(O/N=C1\CCCc2ccccc21)c1cccs1,-1.7%,-10.9%,-15.0%,2.9%,23.4%
CCOc1ccc(-n2cc(C(=O)NC(C)C)c3cc(OC)c(OC)cc3c2=O)cc1,?,-10.4%,25.9µM*,0.9%,1.1%
CCCSc1nnc(NC(=O)Nc2ccc(F)cc2)s1,20.6µM*,·,20.6µM*,-3.3%,4.1%[0.365 µM]
Cc1cc(C)c(C#N)c(SCc2cn3c(C)cccc3n2)n1,15.0%,?,-1.5%,4.2%,11.2µM*
O=C(NNC(=O)C(c1ccccc1)c1ccccc1)c1ccccn1,2.91µM*,?,2.31µM*,8.3%,5.62µM*
Cc1scc(CN2CCN(c3ccccc3F)CC2)c1C,-27.4%,·,?,5.1%,·
CC(=O)N1CCN(S(=O)(=O)c2cccc(C(=O)NNC(=O)Cn3ccc(C(F)(F)F)n3)c2)CC1,3.8%,·,-11.3%,·,·
COc1cc(/C=N/NC(=O)c2nnn(-c3nonc3N)c2C(C)C)ccc1OCc1ccc(F)cc1,?,-12.2%,20.6µM*,2.7%,?
SMILES,DT40 TDP1 CPT,Gal4-VP16 FLuc,TDP1 cell noCPT,TDP1 inh,RORgamma inh
Cc1ccccc1NC(=O)CNc1ccccc1C(=O)NCc1ccco1,?,22.4%,?,0.0%,20.9%
NS(=O)(=O)Nc1cccc2cccnc12,·,·,·,1.2%,·
Cc1ccc2cc(NC(=O)C3(C)CCN3CC(C)C)ccc2n1 (configuration not stated),-16.3%,·,-24.4%,·,·
O=C1C(=C2CCCCC2)SC(=S)N1Cc1ccco1,?,-0.8%,16.4µM*,0.0%,12.6µM*
Cc1cc(Nc2ccc3c(c2)OCCO3)c2cc(Cl)ccc2n1,?,-7.3%,14.6µM*,8.5%,-41.1%
COc1ccccc1N1CCN(C(=O)c2ccc3nc[nH]c3c2)CC1,13.2%,?,0.8%,5.4%,5.7%
COc1ccc(-c2cc(C(=O)N3CC(C)CC(C)C3)c3ccccc3n2)cc1OC (configuration not stated),?,·,?,0.3%[0.505 µM],·
O=[N+]([O-])c1ccc(Nc2nc(NC3CCCCC3)nc(N3CCCC3)n2)cc1,25.9µM*,?,23.1µM*,7.9%,36.1%
S=C(NN=C(C1CC1)C1CC1)Nc1ccccc1,20.6µM*,17.8µM*,?,5.0%,11.2µM*
COc1ccccc1NC(=O)Nc1nc(CC(=O)N2CCN(c3ccccc3)CC2)cs1,16.4µM*,·,?,-1.4%,·
Cc1ncsc1CCC(=O)N1CCCC(Nc2ccc(C(C)C)cc2)C1 (configuration not stated),?,0.1%,25.9µM*,7.4%,40.1%
Cc1nnc(SCC(=O)NC2CC2)n1CC1CCCO1 (configuration not stated),-11.1%,3.7%,15.0%,0.0%,-6.8%
C/C(Cn1nnc([N+](=O)[O-])n1)=N\NC(=O)c1ccc(Cl)c(Cl)c1,18.4µM*,?,16.4µM*,7.1%,12.6µM*
COc1ccc(NC(=O)c2cc(-c3cc(F)ccc3OCC3CCCO3)n[nH]2)cc1OC (configuration not stated),?,·,20.6µM*,·,·
Nc1c(NCCN2CCCCC2)c2ccccc2oc1=O,14.6µM*,9.5%,16.4µM*,-3.6%,-13.5%
O=C1CN(C(=O)COc2ccccc2)C(c2ccc(F)cc2)c2cc(Br)ccc2N1 (configuration not stated),?,·,?,2.9%,·
COc1ccc(S(=O)(=O)N2CCN(CC(=O)Nc3cccc(F)c3)CC2)cc1,-6.9%,-2.9%,-2.8%,5.9%,42.1%
COc1ccc(C(C(=O)NC2CCCC2)N(C(=O)c2snc(-c3ccc(F)cc3)c2N)c2cccc(F)c2)cc1 (configuration not stated),6.51µM*,-16.2%,7.31µM*,3.1%,-9.0%
CCc1nc2c(OCC(=O)c3ccc(Cl)cc3Cl)cccn2c1N(C=O)Cc1ccc(OC)cc1,23.1µM*,·,18.4µM*,·,·
CC(O)(c1cccnc1)c1nc(/C=C/c2ccccc2)cs1 (configuration not stated),?,·,20.6µM*,·,·
COc1cccc(-c2ccc3ncnc(NCc4ccc5c(c4)OCO5)c3c2)c1,·,·,·,5.0%,·
O=C(Cn1nc(-c2cccc(Cl)c2)ccc1=O)Nc1cccnc1,-5.1%,-9.3%,-20.2%,9.6%,-9.7%
COc1ccc(/C=N/N2CCN(Cc3ccccc3)CC2)cc1,-12.7%,0.1%,-26.0%,·,1.3%
O=C1C2CCCN2C(=O)N1CCN1CCN(CCO)CC1 (configuration not stated),-1.4%,-21.1%,7.7%,-5.3%,-5.4%
